Measurements published in PubChem BioAssay (NCI).
This is part of a sample that, as a whole, favours compounds with a hit. Of some 79,000 tested, about 15% had one in any assay. Unmarked numbers belong to inactive results. Activity calls are given as the source filed them. Cut-off read from the data, not from the text of the source: active = growth inhibition above about 70%; inactive = the rest. Where a SMILES comes first, the peptide text is derived from it. [ ]: non-standard residue; d: D form. ξ: configuration not given here. ξH = NC(Cc1c[nH]cn1)C(=O)O

How the values were obtained:
[1] = NCI Yeast Anticancer Drug Screen. Data for the rad50 strain (AID 155);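 note: 0% = growth of vehicle-only cultures of the same strain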; conditions: S. cerevisiae rad50 strain growth inhibition; at 50.0 µM; active compounds read high
How it was run: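 A DNA repair-deficient yeast mutant serves as the test organism; compound-induced growth inhibition is calculated against vehicle-treated cells.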

[2] = NCI Yeast Anticancer Drug Screen. Data for the mec2-1 strain (AID 157); conditions: S. cerevisiae mec2-1 strain, at 50.0 µM, active compounds read high
How it was run: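 Strain: mec2-1 (DNA repair/cell cycle alteration). Compound exposure, then growth measured; inhibition expressed relative to vehicle.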

[3] = NCI Yeast Anticancer Drug Screen. Data for the sgs1 mgt1 strain (AID 161);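 note: 0% = growth of cultures given vehicle only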; conditions: S. cerevisiae sgs1 mgt1 strain, at 50.0 µM, active compounds read high
How it was run: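 Genetically altered yeast, compound exposure, growth inhibition relative to vehicle.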

[4] = NCI Yeast Anticancer Drug Screen. Data for the cln2 rad14 strain (AID 165);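 note: 0% = growth equal to vehicle treated cultures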; conditions: S. cerevisiae cln2 rad14 strain, at 50.0 µM, active compounds read high
How it was run: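 Compounds are applied to the cln2 rad14 yeast strain, and growth is then compared with that of vehicle-treated cultures to give inhibition.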

[5] = NCI Yeast Anticancer Drug Screen. Data for the bub3 strain (AID 167); conditions: S. cerevisiae bub3 mutant strain, at 50.0 µM, active compounds read high
How it was run: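 Inhibition values come from growth of compound-treated mutant yeast normalised to vehicle-treated controls.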

[6] = NCI Yeast Anticancer Drug Screen. Data for the mlh1 rad18 strain (AID 175); conditions: S. cerevisiae mlh1 rad18 strain growth inhibition; at 50.0 µM; active compounds read high
How it was run: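 Read-out is yeast growth inhibition, calculated against vehicle-only controls. The compound was applied to a strain engineered with DNA damage repair alterations.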

Structure (SMILES)	growth inhibition [1] [%]	growth inhibition [2] [%]	growth inhibition [3] [%]	growth inhibition [4] [%]	growth inhibition [5]	growth inhibition [6] [%]
Nc1ccc(Cl)c(S(=O)(=O)O)c1	21.7	-4.35	7.05	8.4	10.4%	17.1
[Cl][Sm]([Cl])[Cl]	17.9	-9.7	8.65	8.6	27.6%	9.6
O=C(O)c1c2c(nc3ccccc13)CCC2	2.55	-9.75	6.35	-14.5	12.2%	-8.4
COc1ccc(S(=O)(=O)N/N=C/c2cc(I)cc([N+](=O)[O-])c2O)cc1OC	35	22.1	17.1	4.95	-3.75%	38
Cc1cc(C)c(S(=O)(=O)O)cc1N	-2.55	2.1	6.1	-42	-0.05%	-26.1
Cc1c2sc3ccccc3[nH]c2nc2[nH]c3ccccc3sc12	-24.9	-10.7	-25.1	2.35	11%	0.95
O=C(Nc1ccc(Cl)cc1)OCc1ccco1	2.2	24.1	24.4	-12.4	17.8%	16.8
Cc1cc(Cl)ccc1OC(=O)NC1CCCCC1	-2.5	24.4	-2.35	-13.5	30.4%	30.4
Cc1ccc2nc3c(C)cc(=O)cc-3sc2c1	41.1	34.6	36.5	44.9	74.5% (active)	43.6
CCCCCCCCCc1ccc(COCCCC)cc1	21.9	55.1	56.1	50.1	49.5%	48.8
O=S(=O)(O)CC(O)CSSCC(O)CS(=O)(=O)O (stereo unspecified)	33.2	-3.55	8.25	-4.05	1.4%	-9.1
COc1cc(Cl)ccc1C	-1.2	-1.75	5.75	-14.3	18.1%	-16.6
O=Cc1ccc2c(c1)CC1(Cc3ccccc3C1)C2	-3.35	-47.8	-10.8	-7.2	9.9%	-30.3
Cc1cc(C)c(C(=O)O)c(C)c1Br	-3	-27.4	-4.85	-34.6	9.1%	4.5
COc1cc(NCCCCCNC(C)C)c2ncccc2c1	48.9	20.2	35.3	27.9	35.6%	54
CC1NC(C)c2ccc3ccccc3c2O1 (stereo unspecified)	-4.85	-12.7	-25.1	-9.35	-11.2%	-6.15
CC(=O)Nc1ccc(Br)cc1	0.85	-5.6	-18.4	-34	-17.1%	0.1
Cc1ccc(S(=O)(=O)OCC(C)C(c2ccccc2)c2ccccc2)cc1 (stereo unspecified)	7.45	1.9	-4.55	-20.9	-3.3%	0.2

Structure (SMILES)	growth inhibition [1] [%]	growth inhibition [2] [%]	growth inhibition [3] [%]	growth inhibition [4] [%]	growth inhibition [5]	growth inhibition [6] [%]
C=C[Si](Cl)(Cl)c1ccccc1	15.9	-2.45	1.65	-0.15	6.5%	11.2
CC(=O)OCc1ccc([N+](=O)[O-])cc1	-1.65	0.25	-8.8	8.05	-6.05%	6.1
CCC(=O)Oc1ccc(OCc2ccccc2)cc1	-28.3	-57.8	-31.4	-4	-16.9%	-25.9
O=C(NN1C(=O)CS(=O)(=O)C1c1ccccc1F)c1ccncc1 (stereo unspecified)	-8	-4.4	8.3	-9.35	-0.1%	7.75
NCC(=O)NC(Cc1cnc[nH]1)C(=O)NCC(=O)O (stereo unspecified) (H-Gly-[ξH]-Gly-OH)	-3.45	7.9	-0.2	-31.6	6.2%	5.15
NNC(=O)c1c(-c2cccnc2)cnc2ccccc12	-29.4	-20.6	-29.3	-6.8	-4.8%	-31.4
CSC(=NCc1ccccc1)Nc1c(C)cccc1C	13.4	4.45	6.75	8.1	28.1%	17.1
COC1C(=O)OC(=O)C1OC (stereo unspecified)	-73	-15.1	-1.05	-24.7	-8.55%	14.9
CC(C)CCCC(C)C1CCC2C3CCC4CC5(C)C(CC4(C)C3CCC12C)C(=O)C5(Cl)Cl (stereo unspecified)	13.2	-2.7	-22.4	0	-3.55%	-27.9
Brc1ccc(N=N/C(=N/Nc2ccccc2)c2ccc(/C=N/Nc3ccccc3)cc2)cc1	45.8	24.4	14.6	29.2	15%	34.4
O=[N+]([O-])c1ccc(NC(c2ccccc2)c2ccc3cccnc3c2O)cc1 (stereo unspecified)	-6.35	-20.1	0.2	-15.3	-2.75%	-10.3
O=C1CC(c2ccccc2)=NN1c1ccccc1	-8.3	-25.4	-5.55	9.5	-23.8%	18.6
COc1ccc(CCNC(=O)CC2CCN(Cc3ccccc3)CC2)cc1OC	3.65	1.15	5.2	-3.75	-3.45%	-1.5
C(CCN1CN(CCCCN2CCOCC2)CN(CCCCN2CCOCC2)C1)CN1CCOCC1	12.8	4.75	10.4	-5.5	-1.75%	29.6
Cc1[nH]n(C(N)=S)c(=O)c1N=Nc1c(Cl)cccc1Cl	55.4	14.9	63.2	-37.4	11.9%	51
CC(=O)c1ccc(N=C2C(=O)Nc3ccccc32)cc1	28.9	15.8	10.4	19.8	9%	25.8
CCCOC(=O)c1ccc(Cl)c(Cl)c1	10.6	7.85	2.5	-58.2	-6.15%	5.9
O=C1NC(=O)C(c2ccc(C(=O)O)cc2)N1 (stereo unspecified)	-12.8	-10	0.05	8.45	-5.5%	-2.25
